Assay [1] is described as follows: inhibitors of TNFa-induced NFkB p65 translocation, primary screen, imaging, HUVEC, MLSMR starter and 10KST1 sets (AID 438;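 active = inhibition above 20% together with a positive visual image hit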;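 note: compound added about 3h40 before a 20 min TNFalpha stimulation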;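 for inhibition: signal is the nuclear over cytoplasmic p65 intensity ratio per well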). Conditions: HUVEC TNFa-induced p65 nuclear translocation; cell count: measured here: nuclei count (cytotoxicity indicator), at 2.08 µM; inhibition: at 2 µM, stronger effect = higher value, 0% TNFa-plus-vehicle, 100% no-TNFa wells.
Assay [2] in a line: reduction of polyQ htt aggregates in cells – imaging, exon1htt(103Q)mCFP cells, high-content imaging, primary screen (AID 483;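 active = visual image review flags a hit and inhibition of aggregation exceeds 20%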;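 note: compound exposure lasted 3 days before fixation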;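 for nuclei count: percent of the per-plate median nuclei count of sample wells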). Conditions: exon1htt(103Q)mCFP cell line, aggregate imaging, at 2 µM; inhibition of aggregation: stronger effect = higher value; nuclei count: measured here: cell count, toxicity.
The nature of assay [3]: endothelial E-selectin expression blockers – imaging, HUVEC, immunofluorescence, MLSMR starter and 10KST1 sets, primary screen (AID 487;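 active = visually confirmed hit in the image check and inhibition above 20%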;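 for inhibition: signal is fraction of cell area covered by stained E-selectin grains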;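 for nuclei count: 100% = median nuclei count of all wells on the same plate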). The following applies: HUVEC TNFalpha-induced E-selectin immunofluorescence imaging, at 2 µM; inhibition: stronger effect = higher value; nuclei count: measured here: cell number, toxicity.
The target in assay [4] is Voltage-gated potassium channel subunit beta-2 (Rattus norvegicus) (UniProt P62483). The assay can be described thus: inhibitors of rat Kvbeta2 reductase activity – biochemical, NADPH fluorescence, primary screen (AID 622;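 active = fluorescence slope higher than the sample average by over 3 SD, cut at about -0.22 in these data, passing the limit was not always enough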;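 note: slope of raw intensity against log time taken from 70 to 1610 s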). The following applies: recombinant KvBeta, 4-cyanobenzaldehyde reduction, at 10 µM, stronger effect = higher value.
Assay [5] shares this target. The experiment in a line: enhancers of rat Kvbeta2 NADPH turnover – biochemical, NADPH fluorescence, primary screen (AID 623).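 Note: fluorescence intensity change per second fitted from 20 to 320 s.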 The following applies: Recombinant KvBeta, NADPH fluorescence decrease slope, 10 min; at 10 µM; stronger effect = lower value.
Assay [6] deals with Alpha-2C adrenergic receptor (Homo sapiens) (UniProt P18825). The assay can be described thus: compounds altering alpha2C-coupled GIRK flux – cell-based, HEK293 alpha2C/GIRK1/2, thallium flux, primary screen (AID 624;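 active = fluorescence slope after compound addition differing from the mean of all screened samples at 99.7% confidence, in either direction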;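 note: slope of fluorescence ratio to pre-addition baseline per second over 15 to 24 s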). The following applies: thallium flux BTC fluorescence, at 10 µM, actives lie on both sides.
Assay [7] can be described thus: blockers of RIG-like receptor reporter activation – cell-based, Sendai virus stimulus, luciferase, 10K MLSCN set, TLR/RLR signaling modifier project, primary screen (AID 602276;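 active = inhibition at or above 50% at 10 µM; inactive = inhibition below 50%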;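 note: firefly luciferase from ISG56 promoter only with Renilla not read in this screen; 0% = Sendai virus plus DMSO and 100% = medium plus DMSO without virus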). Conditions: HEK293 RL24 IRF3 luciferase reporter, at 10 µM, stronger effect = higher value. For orientation: Reporter assays use an easily measured gene product as a stand-in for the process of interest.

A short description of assay [8]: TLR3 IRF3 reporter activation blockers – cell-based, poly I:C stimulus, luciferase, 10K MLSCN set, primary screen (AID 602277;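 active = inhibition of the reporter signal at or above 50%; inactive = inhibition below 50%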). The following applies: HEK293-TLR3 RL24 IRF3 luciferase reporter, at 10 µM, stronger effect = higher value.

Each structure is given as a SMILES string. The source made the active and inactive calls.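 Rule for the calls, unless noted: active = NADPH fluorescence slope more negative than the mean of all samples by about 3 SD, 99.7% confidence; inactive = the rest.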

Usually inhibition stands for the relative decrease from the control value, in per cent.

Sequence of Voltage-gated potassium channel subunit beta-2 (Rattus norvegicus) (P62483 whole entry, looked up): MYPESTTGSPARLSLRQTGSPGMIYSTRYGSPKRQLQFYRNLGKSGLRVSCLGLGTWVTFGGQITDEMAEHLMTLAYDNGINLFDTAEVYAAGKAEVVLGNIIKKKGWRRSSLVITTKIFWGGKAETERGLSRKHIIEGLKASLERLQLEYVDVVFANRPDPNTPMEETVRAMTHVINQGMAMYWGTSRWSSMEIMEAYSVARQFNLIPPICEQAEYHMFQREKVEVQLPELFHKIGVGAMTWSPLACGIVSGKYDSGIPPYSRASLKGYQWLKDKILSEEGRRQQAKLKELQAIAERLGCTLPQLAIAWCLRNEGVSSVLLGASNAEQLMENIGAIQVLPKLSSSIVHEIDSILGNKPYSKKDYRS
Sequence of Alpha-2C adrenergic receptor (Homo sapiens) (P18825 whole entry, looked up): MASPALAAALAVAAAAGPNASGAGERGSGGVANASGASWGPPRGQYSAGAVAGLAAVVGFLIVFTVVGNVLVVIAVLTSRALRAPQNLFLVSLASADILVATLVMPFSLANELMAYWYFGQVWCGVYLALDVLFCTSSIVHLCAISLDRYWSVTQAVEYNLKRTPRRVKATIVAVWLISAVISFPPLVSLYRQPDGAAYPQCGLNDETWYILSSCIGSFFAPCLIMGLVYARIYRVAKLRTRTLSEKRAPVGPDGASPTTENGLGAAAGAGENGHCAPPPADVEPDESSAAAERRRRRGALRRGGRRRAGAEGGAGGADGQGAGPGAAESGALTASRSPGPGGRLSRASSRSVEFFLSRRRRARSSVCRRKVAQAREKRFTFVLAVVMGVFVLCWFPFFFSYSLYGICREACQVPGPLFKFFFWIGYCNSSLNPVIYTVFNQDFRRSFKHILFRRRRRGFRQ

For the molecule `O=C(O)C1C2C=CC3(CN(C4CCCC4)C(=O)C13)O2` (centres undefined), the cell count in assay [1] is 521. Also, the inhibition in assay [1] is -3.4% (inactive); in assay [3], -23.3% (inactive); in assay [7] it was 12.5% (inactive); in assay [8], 38% (inactive). Also, the inhibition of aggregation in assay [2] was 24.1% (inactive). Moreover, the figures for the nuclei count in assay [2] and in assay [3] were 69.2% and 97.3%, respectively. In addition, the fluorescence slope in assay [4] is -0.546 (inactive). The NADPH fluorescence slope in assay [5] is -1.2e-05 (inactive). Further, in assay [6], the slope is 0.00708 (inactive).
Take `O=C(CSc1nnc(COc2ccc(Cl)cc2)o1)N1CCN(c2ccccc2)CC1`: the cell count in assay [1] turned out to be 359. Also, the inhibition in assay [1] was -0.5% (inactive); in assay [3] it was -83.8% (inactive); in assay [7], 5.53% (inactive); in assay [8] it was -9% (inactive). The inhibition of aggregation in assay [2] was -18.8% (inactive). Besides, the nuclei count is 98.2% in assay [2] and 110% in assay [3]. For the same molecule, the fluorescence slope in assay [4] was -0.501 (inactive). In assay [5], the NADPH fluorescence slope is -3.2e-06 (inactive). The slope in assay [6] was 0.00706 (inactive).
Turning to `Cc1nnc(SCC(=O)NCCN2C(=O)CSC2=O)s1`, the cell count in assay [1] turned out to be 413. Further, the inhibition in assay [1] is 2.2% (inactive); in assay [3], -195% (inactive); in assay [7], 9.12% (inactive); in assay [8], 19.5% (inactive). Moreover, the inhibition of aggregation in assay [2] was 19.8% (inactive). The nuclei count was found to be 65.4% in assay [2] and 125% in assay [3]. Further, the fluorescence slope in assay [4] was -0.606 (inactive). Moreover, the NADPH fluorescence slope in assay [5] is -1e-05 (inactive). Also, the slope in assay [6] is 0.00749 (inactive).
On to `C=C(Cl)COc1ccc2c(C)cc(=O)oc2c1`, for which the cell count in assay [1] was found to be 319. Moreover, the inhibition in assay [1] is -6.8% (inactive); in assay [3], -31.6% (inactive); in assay [7], -24.5% (inactive); in assay [8], -67.7% (inactive). For the same molecule, in assay [2], the inhibition of aggregation was -0.8% (inactive). The nuclei count in assay [2] was found to be 71.6%; in assay [3], 101%. For the same molecule, the fluorescence slope in assay [4] is -0.587 (inactive). The NADPH fluorescence slope in assay [5] was 3.6e-07 (inactive). Also, the slope in assay [6] was 0.00646 (inactive).
`Cc1ccccc1-n1c(=O)cc(NCc2ccc3c(c2)OCO3)[nH]c1=O`: the cell count in assay [1] turned out to be 447. Also, the inhibition in assay [1] was 1.6% (inactive); in assay [3], -155% (inactive); in assay [7], 16.5% (inactive); in assay [8], 19.7% (inactive). Moreover, in assay [2], the inhibition of aggregation is 40.2% (active). For the same molecule, the nuclei count is 74.9% in assay [2] and 95.2% in assay [3]. For the same molecule, the fluorescence slope in assay [4] is -0.614 (inactive). Moreover, the NADPH fluorescence slope in assay [5] was 1.9e-05 (inactive). In assay [6], the slope is 0.00889 (inactive).
As for `C=CCn1c(SCC(=O)c2ccc(OC)cc2)nnc1C(C)NC(=O)c1cccs1` (centres undefined), the cell count in assay [1] worked out at 661. Moreover, the inhibition was -0.6% (inactive) in assay [1], -44.6% (inactive) in assay [3], 10.6% (inactive) in assay [7] and 12.5% (inactive) in assay [8]. In addition, in assay [2], the inhibition of aggregation was 1.5% (inactive). Moreover, the nuclei count in assay [2] came out at 127%; in assay [3], 132%. Moreover, the fluorescence slope in assay [4] is -0.349 (inactive). In addition, the NADPH fluorescence slope in assay [5] was -4e-06 (inactive). Moreover, the slope in assay [6] was 0.00302 (inactive).
Regarding `COc1cccc(C(=O)NC2=NCCS2)c1`, in assay [1], the cell count worked out at 400. Further, the inhibition is -13.2% (inactive) in assay [1], -56.9% (inactive) in assay [3], -13.2% (inactive) in assay [7] and -61.5% (inactive) in assay [8]. Further, the inhibition of aggregation in assay [2] was 29.5% (inactive). Besides, the figures for the nuclei count in assay [2] and in assay [3] were 71.6% and 131%, respectively. Also, in assay [4], the fluorescence slope is -0.496 (inactive). In addition, the NADPH fluorescence slope in assay [5] is -3.2e-05 (inactive). The slope in assay [6] is 0.00469 (inactive).
Take `CCC1CCCCN1CCNS(=O)(=O)c1ccc2c(c1)oc(=O)n2C` (centres undefined): the cell count in assay [1] came to 809. In addition, the inhibition in assay [1] is 1.8% (inactive); in assay [3], -92.7% (inactive); in assay [7], 14.3% (inactive); in assay [8], 39.8% (inactive). For the same molecule, the inhibition of aggregation in assay [2] was 19.9% (inactive). In addition, the nuclei count in assay [2] was 97.2%; in assay [3], 116%. The fluorescence slope in assay [4] was -0.581 (inactive). Moreover, the NADPH fluorescence slope in assay [5] is -4.9e-05 (inactive). The slope in assay [6] is 0.00605 (inactive).
Regarding `Cc1ccc(-n2ncc3c(=O)n(CC(=O)NCc4ccco4)cnc32)cc1`, in assay [1], the cell count was 473. The inhibition was -7% (inactive) in assay [1], -72.1% (inactive) in assay [3], 21.7% (inactive) in assay [7] and 20.3% (inactive) in assay [8]. In addition, the inhibition of aggregation in assay [2] was 9.4% (inactive). The nuclei count in assay [2] came out at 110%; in assay [3] it was 108%. Besides, the fluorescence slope in assay [4] was -0.485 (inactive). Besides, the NADPH fluorescence slope in assay [5] is -0.000156 (inactive). The slope in assay [6] is 0.00543 (inactive).
Consider `CCN(CC)CCn1c2ccccc2c2nc(C)sc21`, for which the cell count in assay [1] amounted to 613. Moreover, the inhibition is -3.3% (inactive) in assay [1], 34% (inactive) in assay [3], 16.1% (inactive) in assay [7] and 21.2% (inactive) in assay [8]. In assay [2], the inhibition of aggregation was -5% (inactive). Also, the nuclei count in assay [2] was determined as 98.7%; in assay [3], 86.3%. In addition, the fluorescence slope in assay [4] is -0.622 (inactive). The NADPH fluorescence slope in assay [5] is -3.9e-06 (inactive). Moreover, in assay [6], the slope is 0.00718 (inactive).
Turning to `COc1ccc(Cc2noc(-c3ccc(C)cc3)n2)cc1`, the cell count in assay [1] is 488. In addition, the inhibition in assay [1] was 12.1% (inactive); in assay [3], -304% (inactive); in assay [7], -38% (inactive); in assay [8], -135% (inactive). Also, in assay [2], the inhibition of aggregation was -0.3% (inactive). Moreover, the nuclei count in assay [2] came to 104%; in assay [3], 138%. Moreover, in assay [4], the fluorescence slope is -0.366 (inactive). In addition, the NADPH fluorescence slope in assay [5] was 3.7e-05 (inactive). Also, the slope in assay [6] is 0.00509 (inactive).
On to `CCCOc1ccc2ccccc2c1/C=N/n1cnnc1`, for which the cell count in assay [1] was found to be 209. In addition, the inhibition is 4.6% (inactive) in assay [1], -4.9% (inactive) in assay [3], 7.93% (inactive) in assay [7] and 3.78% (inactive) in assay [8]. Besides, the inhibition of aggregation in assay [2] is -0.3% (inactive). Besides, the values for the nuclei count in assay [2] and in assay [3] were 89.4% and 89.2%, respectively. Besides, in assay [4], the fluorescence slope was -0.31 (inactive). Moreover, the NADPH fluorescence slope in assay [5] is -1.6e-05 (inactive). Also, the slope in assay [6] was 0.008 (inactive).
Consider `CCOC(=O)C1CCN(Cc2ccc(F)c(Br)c2)CC1`, for which the cell count in assay [1] was 313. The inhibition was 3.4% (inactive) in assay [1], -156% (inactive) in assay [3], 9.36% (inactive) in assay [7] and 20.4% (inactive) in assay [8]. In addition, the inhibition of aggregation in assay [2] is -23.7% (inactive). The nuclei count was 110% in assay [2] and 140% in assay [3]. In addition, the fluorescence slope in assay [4] was -0.414 (inactive). The NADPH fluorescence slope in assay [5] was 2e-06 (inactive). Also, the slope in assay [6] is 0.00431 (inactive).
Regarding `COc1cc2c(cc1OC)CN(CC(=O)Nc1cccc(C)c1)CC2`, in assay [1], the cell count came out at 384. The inhibition in assay [1] was 3.5% (inactive); in assay [3], -74.2% (inactive); in assay [7], 7.7% (inactive); in assay [8] it was 9.94% (inactive). Besides, the inhibition of aggregation in assay [2] is -6.2% (inactive). Besides, the nuclei count in assay [2] was 98.6%; in assay [3], 102%. The fluorescence slope in assay [4] was -0.495 (inactive). Moreover, the NADPH fluorescence slope in assay [5] is -1.8e-05 (inactive). The slope in assay [6] was 0.00456 (inactive).

The record behind these values is PubChem BioAssay.
